Source: PubChem (National Center for Advancing Translational Sciences (NCATS))
Sampled rows, rich in hits. Any-hit rate of the full collection: about 21%.
TDP1 cell CPT = qHTS for Inhibitors of human tyrosyl-DNA phosphodiesterase 1 (TDP1): qHTS in cells in presence of CPT; chicken DT40 Tdp1-/-;hTDP1 cells + 20 nM CPT, ATP luminescence, 48 h; Potency, µM (highest dose often 46.2 µM), inactives show at the top dose activity change, negative = growth inhibition, most hits filed as inhibitors; 420,000 tested, 12% active; AID 686979, 2013; further: potency means the concentration at half of the fitted maximal effect; nearly all actives have a fitted effect of over 55% in size
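Cell growth measured by CellTiter-Glo luminescence after a minimum 48 h, 37 C compound exposure with 20 nM CPT in Tdp1-knockout DT40 cells stably expressing hTDP1, seeded 400/well; qHTS titration format.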
RORg inh = qHTS for inhibitors of ROR gamma transcriptional activity | AID 2551, 2010 | 310,000 tested, 5.4% active | Potency, µM (doses to about 53.6 µM), for the others: at the top dose activity change, negative = inhibition, hits mostly inhibitors | Drosophila S2 Gal4-RORgamma UAS-luciferase reporter, 20 h; further: potency means the concentration at half of the fitted maximal effect; nearly all actives have a fitted effect of over 60% in size
Target sequence (P51450 whole entry, looked up, the tested form may be a part): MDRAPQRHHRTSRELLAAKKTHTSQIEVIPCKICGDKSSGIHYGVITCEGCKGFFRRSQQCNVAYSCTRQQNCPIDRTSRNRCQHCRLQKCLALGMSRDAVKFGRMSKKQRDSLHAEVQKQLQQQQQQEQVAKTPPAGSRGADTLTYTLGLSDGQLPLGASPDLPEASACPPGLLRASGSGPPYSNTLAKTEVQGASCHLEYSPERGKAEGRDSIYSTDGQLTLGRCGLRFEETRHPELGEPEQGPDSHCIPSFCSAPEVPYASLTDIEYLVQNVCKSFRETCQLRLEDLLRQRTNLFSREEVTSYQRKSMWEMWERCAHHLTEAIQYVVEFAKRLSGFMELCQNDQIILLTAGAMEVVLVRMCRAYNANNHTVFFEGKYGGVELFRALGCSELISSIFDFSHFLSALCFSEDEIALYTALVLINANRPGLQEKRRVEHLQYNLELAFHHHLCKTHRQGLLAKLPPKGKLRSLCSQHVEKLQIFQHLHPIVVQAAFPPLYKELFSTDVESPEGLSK
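Read-out: Photinus luciferase luminescence; inhibitors lower reporter signal. Insect Schneider cells with Gal4-ROR gamma fusion under metallothionein promoter, UAS reporter; 700 uM final copper sulfate induction, 20 hr, ambient temperature.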
Gal4-VP16 FLuc = VP16 counterscreen qHTS for inhibitors of ROR gamma transcriptional activity; AID 2546, 2010; Potency, µM (titrated, usually from 53.6 µM), for inactives: top-dose activity, negative = inhibition, usual class: inhibitors; Drosophila S2 Gal4-VP16 UAS-luciferase, luminescence, 20 h; 310,000 tested, 3.5% active;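 further: Gal4-VP16 expression switched on by copper sulfate through the metallothionein promoter; potency means the concentration at half of the fitted maximal effect; nearly all actives have a fitted effect of over 50% in size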
ELG1 repair inh = qHTS screen for small molecules that inhibit ELG1-dependent DNA repair in human embryonic kidney (HEK293T) cells expressing luciferase-tagged ELG1. HEK293T ELG1-luciferase reporter, luminescence, 16 h; DNA damage induced by 5-fluorouridine. Potency, µM (doses to about 46.1 µM), inactives show top-dose activity change, negative = inhibition, most hits filed as inhibitors. 330,000 tested, 2.3% active; further: potency means the concentration at half of the fitted maximal effect; nearly all actives have a fitted effect of over 55% in size
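Overnight (16 hr) co-exposure of 2,000 cells/well to 5-fluorouridine and compound at 37 °C preceded detection. Luciferase was quantified via ONE-Glo luminescence; loss of signal denotes inhibition.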
IL1B secr inh = qHTS for Inhibitors of Inflammasome Signaling: IL-1-beta AlphaLISA Primary Screen. THP-1 LPS/ATP IL-1B secretion, AlphaLISA, 16 h; stronger effect = lower value. activity change, % at 57.5 µM. 360,000 tested, 4.7% active; in the data active means activity change below about -50%; inconclusive means mostly about -30% to -49%
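THP-1 cells pretreated 1 hr with compounds (up to 57.5 uM final), then stimulated with LPS (250 ng/mL final) plus ATP (1.25 mM final); secreted IL-1B measured by AlphaLISA after 16 hr, decreased signal indicating inhibition.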
TDP1 cell noCPT = qHTS for Inhibitors of human tyrosyl-DNA phosphodiesterase 1 (TDP1): qHTS in cells in absence of CPT. DT40 Tdp1-/- hTDP1 cells, no CPT, ATP luminescence, 48 h. Potency, µM (series often up to 46.2 µM), without a hit: at the top dose activity change, negative = growth inhibition, usual class: inhibitors. 420,000 tested, 15% active. AID 686978, 2013; further: potency means the concentration at half of the fitted maximal effect; nearly all actives have a fitted effect of over 55% in size
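Camptothecin absent (DMSO only). Human TDP1-complemented DT40 knockout cells, 400 cells/well, 37 °C for minimum 48 hr; ATP measured via CellTiter-Glo, 30 min dark incubation, luminescence.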
Active calls of the source: *; i = inactive; ? = inconclusive; . = not tested or not shown; [ ] = remark or other dose. Unless noted, the call rests on the fitted dose curve; in most records, active means well fitted curve in the direction sought with a large enough effect; inconclusive means small, poorly fitted or top-dose-only effect, or another doubt; inactive means no such curve, though single readings can be large; an effect the other way counts as inactive or inconclusive. On the % scale 0 is the no-effect control and ±100 the full control effect.

SMILES | TDP1 cell CPT | RORg inh | Gal4-VP16 FLuc | ELG1 repair inh | IL1B secr inh | TDP1 cell noCPT
Cc1ccc(NCc2cccn2-c2nnc(N3CCC(C(=O)NCc4ccc(F)cc4)CC3)s2)cc1 | ? | . | . | . | . | 18.4µM*
COC(=O)c1[nH]c2ccccc2c1NC(=O)CN1CCN(Cc2ccc3c(c2)OCO3)CC1 | ? | 1.3% | -5.8% | 4.61µM* | -16.1 | ?
COC(=O)c1c(-c2cccs2)csc1NC(=O)c1ccc(OC)c(OC)c1 | 11.6µM* | . | . | . | . | 9.2µM*
COc1cccc(CNC(=O)c2cc(-c3cccs3)nc3ccccc23)c1 | -13.7% | . | . | . | . | -26.5%
O=C(NC(Cc1ccc2c(c1)OCO2)C(=O)NC(Cc1ccccc1)C(=O)O)c1ccccc1 (configuration not stated) | -12.3% | -4.3% | -8.7% | -2.2% | 6.2 | -12.3%
CC(=NNC(=O)c1ccncc1)c1ccc(O)cc1O | ? | . | . | . | 108.6 | 7.31µM*
CCCCC(=O)NNC(=S)NC(=O)c1cccc([N+](=O)[O-])c1 | 23.1µM* | 1µM* | 0.891µM* | ? | 50.0 | ?
COc1ccc(-n2c(=S)[nH]c3cc(C(=O)Nc4ccc(F)cc4)ccc3c2=O)c(OC)c1 | 16.4µM* | 10µM* | 17.8µM* | ? | ? | ?
Cc1nn2c(N3CCOCC3)cc(C(C)C)nc2c1-c1ccccc1 | ? | 6.9% | 4.3% | 9.4% | -13.0 | -18.2%
COC(=O)c1ccccc1NC(=O)Cn1c(=O)cc(C)c2c(C)nn(C)c21 | -26.9% | . | . | . | . | ?
Cc1ccc(S(=O)(=O)N2CC(O)C[C@H]2C(=O)OCC(=O)Nc2ccc(N3CCCCC3)cc2)cc1C (some centres not stated) | ? | . | . | ? | -1.4 | 18.4µM*
COC(=O)c1ccc(OC(=O)c2ccncc2)cc1O | -5.6% | 9.6% | -0.3% | 16.0% | 4.3 | 14.6%
CC(=O)N/C(N)=N/c1nc(=O)c2ccccc2s1 | -2.7% | -23.8% | 0.5% | ? | -6.2 | -18.2%
CC(C)c1ccc(C(=O)Nc2ccc(CN3CCOCC3)cc2)cc1 | ? | -21.4% | ? | -9.0% | -54.5* | ?
CC(Sc1nc(N2CCOCC2)c2c(c1C#N)CC(C)(C)OC2)C(=O)O (configuration not stated) | 28.4% | -10.0% | 0.9% | -1.3% | 8.4 | 6.7%
CCc1nc2c(OCc3cc(Cl)cc(Cl)c3)cccn2c1N(C=O)Cc1ccccc1 | 25.9µM* | . | . | . | ? | ?
Cc1ccc(C)c(Cn2c(=O)n(-c3ccc(F)cc3)c(=O)c3sc4ccccc4c32)c1 | ? | . | . | . | . | -11.8%
CS(=O)(=O)c1ccc(C(=O)OCC(=O)NCc2cccs2)cc1[N+](=O)[O-] | 5.8µM* | . | . | -29.5% | -97.0* | 4.61µM*
COc1ccc(/C=C(\NC(=O)c2cccs2)C(=O)NN)cc1OC | 11.5% | 3.7% | 14.3% | 15.5% | -3.6 | 0.6%
CC1CC1c1ccc(/C=C(\C#N)C(=O)Nc2ccc(Cl)cc2)o1 (configuration not stated) | ? | 30.9% | 3.9% | ? | -13.9 | 16.4µM*
COc1ccc(Cl)cc1-c1cc2c(c(OC)c1)OCCN(Cc1cccn1-c1nccs1)C2 | -0.5%[9.04 µM] | . | . | . | . | -0.2%
O=C(CSc1n[nH]c(=O)[nH]c1=O)N/N=C/c1ccccc1O | 13µM* | -26.8% | 12.3% | 5.2% | 11.2 | -3.4%
CC(=O)OC[C@H]1O[C@@H](O/N=C(\C)CCC(=O)OC[C@@H]2O[C@H](C#Cc3ccccc3)C=C[C@@H]2Oc2ccc(C)cc2)[C@H](OC(C)=O)[C@@H](OC(C)=O)[C@H]1OC(C)=O | . | -18.0%[10 µM] | -6.3%[10 µM] | . | . | .
[NH-]c1ncnc2c1N=C[N+]2=CC=CCO | 2.59µM* | 2.5% | 12.4% | 16.9% | 10.2 | 4.11µM*
O=C(CSc1ccc2ccccc2c1)Nn1cnnc1 | -17.3% | 18.3% | 9.8% | 11.4% | 11.8 | 1.0%
SMILES | TDP1 cell CPT | RORg inh | Gal4-VP16 FLuc | ELG1 repair inh | IL1B secr inh | TDP1 cell noCPT
COc1cc(NC(=O)c2nnn(CC(=O)Nc3ccccc3)c2N)cc(OC)c1 | 5.7% | . | . | . | . | -7.9%
CN(Cc1ccc(Cl)s1)C(=O)CNC(=O)CNC(=O)c1ccc(Cl)cc1Cl | -13.7% | . | . | 1.9% | ? | -1.7%
O=C(N/N=C/c1cc(Cl)ccc1O)c1ccc(Br)cc1 | 5.17µM* | 2.82µM* | ? | ? | 47.1 | 5.8µM*
Cc1ccccc1C(=O)Nc1nc2nc(-c3ccccc3)cc(=O)n2[nH]1 | -5.8% | . | . | . | . | -16.7%
Cc1nnc2nc(-c3ccccc3)nc(-c3ccccc3)n12 | ? | -24.6% | 2.9% | -4.9% | -7.7 | 14.6µM*
CC1CCCCC1NC(=O)/C(C#N)=C/c1ccc(F)c(F)c1 (configuration not stated) | -9.9% | ? | ? | ? | -8.5 | -9.5%
Cc1c(C(=O)Nc2ccc3c4c(cccc24)CC3)cccc1[N+](=O)[O-] | ? | 37.3% | -5.4% | ? | 47.0 | 16.4µM*
COc1cccc(NC(=O)CSc2nc3ccccc3c3nc4ccccc4n23)c1 | 11.6µM* | -26.1% | -25.4% | ? | -1.3 | 16.4µM*
COc1ccc(-n2nc(C(=O)N3CCN(c4cccc(C)c4C)CC3)c3c4ccccc4n(C)c3c2=O)cc1 | -17.4% | . | . | . | . | -8.8%
CCc1nc(N=C(N)N)nc2ccccc12 | . | ? | -0.1% | -13.8% | . | .
N#C/C(=C\c1ccc(Cl)cc1)C(=O)NC1CC1 | -28.2% | . | . | . | ? | ?
C#CCOn1c(-n2nc(C)cc2C)nc2ccccc2c1=O | -7.4% | 11.2µM* | ? | 12.0% | 20.3 | ?
COc1ccc2nc(NC(=O)/C=C/c3ccc4c(c3)OCO4)sc2c1 | . | -5.4% | 5.2% | ? | . | .
NC(=O)c1cc(-c2ccccc2)nc(N2CCCCCC2)n1 | ? | -6.4% | -14.7% | ? | -16.5 | ?
COC(=O)[C@@]1(Cc2ccc(F)cc2)[C@H]2c3cc(C(=O)N(C)C)n(Cc4ccc(C)o4)c3C[C@H]2CN1C(=O)c1ccccc1 | 16.4µM* | ? | ? | . | -24.4 | 20.6µM*
CCOC(=O)CC1(NC(=O)C2CCC(=O)N(Cc3ccccc3OC)C2)CCCCC1 (configuration not stated) | -1.0% | -9.2% | -0.1% | ? | -1.3 | -0.7%
